# Measurements published in ChEMBL document CHEMBL1157539, “Thousands of chemical starting points for antimalarial lead identification” (Nature, 2010).
# System: Plasmodium falciparum
# Assay: GSK_TCMDC: Inhibition of Plasmodium falciparum Dd2 in whole red blood cells, using parasite LDH activity as an index of growth. Test compounds present at 2uM
# Assay type: functional
row,SMILES,Inhibition [%]
1,O=C(NCCCCN1CCC(c2ccc3c(c2OCCN2CCCC2=O)CCCC3)CC1)c1ccc(-c2ccc(C(F)(F)F)cc2)cc1,1
2,CC(C)c1cn2c3c(cc(C(=O)N[C@@H](Cc4ccccc4)[C@H](O)CNC4CCCCC4)cc13)N(C)S(=O)(=O)CC2.O=CO,99
3,CC1(CCc2ccccc2)N=C(N)N(Cc2ccccc2)C(=O)C1c1ccc(Cl)c(Cl)c1.O=C(O)C(F)(F)F (stereo not drawn),96
4,CN1CCN(CC(=O)Nc2ccc(-c3ccc(-c4nc5cc(C(F)(F)F)ccc5[nH]4)s3)cc2)CC1,73
5,COc1cc2nc(NCC3CCCO3)n3nc(-c4ccccc4)nc3c2cc1OC (stereo not drawn),97
6,CC(C)C[C@H](Nc1ccnc(NCC2CCCCC2)n1)C(=O)Nc1ccccc1.O=C(O)C(F)(F)F,42
7,CN1CCN(CC(=O)Nc2ccc(-c3ccc(-c4nc5cc(C(F)(F)F)ccc5[nH]4)cc3)cc2)CC1,98
8,CCCCc1ccccc1NS(=O)(=O)c1ccc(OC)c(N2CCNCC2)c1.Cl,2
9,O=C(Nc1cccc(Cl)c1Cl)N[C@H]1CCN(CCCCCNC(=O)C2CC2c2ccc(Cl)c(Cl)c2)C1 (stereo partly drawn),0
10,Cc1cccc2nc(-c3cccc(-c4cccc(NC(=O)CCc5c[nH]cn5)c4)c3)[nH]c12,86
11,CCCCCCCCc1c(C)nc(C)c(C#N)c1O,96
12,Cc1nnc(N2C(=N)SC(=Cc3ccc(-c4ccc(OC(F)(F)F)cc4)o3)C2=O)s1,58
13,COc1cccc(NC(=O)NCCNc2ccnc(Nc3ccc(F)cc3)n2)c1,1
